How the values were obtained:
Format in all cases: functional
[1] = tested on: Plasmodium falciparum; assay: GSK_TCMDC: Inhibition of Plasmodium falciparum 3D7 in whole red blood cells, using parasite LDH activity as an index of growth. Test compounds present at 2uM
[2] = tested on: Plasmodium falciparum; assay: GSK_TCMDC: Inhibition of Plasmodium falciparum Dd2 in whole red blood cells, using parasite LDH activity as an index of growth. Test compounds present at 2uM
[3] = tested on: HepG2; assay: GSK_TCMDC: Percent inhibition of human HepG2 cell line. Test compounds present at 10uM.

| SMILES | Inhibition [1] | Inhibition [2] | Inhibition [3] |
| --- | --- | --- | --- |
| Cc1ccc(S(=O)(=O)N2CCN(C(=O)c3cc(-c4cccs4)n[nH]3)CC2)c(C)c1 | 85% | 81% | 0% |
| O=C(CCc1cccnc1)Nc1ccc(-c2cccc(-c3nc4cc(F)ccc4[nH]3)c2)cc1 | 86% | 9% | 67% |
| COc1cccc(OC)c1CN1CCC(N(C)CCCCCCCCCN2CCC(OC(=O)Nc3ccccc3-c3ccccc3)CC2)CC1 | 98% | 98% | 100% |
| Cc1cccc2nc(-c3cccc(-c4cccc(CN5CCN(c6ccncc6)CC5)c4)c3)[nH]c12.O=C(O)C(F)(F)F | 100% | 96% | 47% |
| Cc1cccc2nc(-c3ccc(-c4cccc(CN5CCC(C(N)=O)CC5)c4)s3)[nH]c12.O=C(O)C(F)(F)F | 86% | 16% | 1% |
| O=C(NC1CCN(Cc2ccccc2)CC1)c1cccc(-c2cc3cc(Cl)c(Cl)cc3[nH]2)c1.O=C(O)C(F)(F)F | 100% | 86% | 15% |
| CCCCCCNC(=O)C1Cc2c([nH]c3ccc(C)cc23)C2(CCN(Cc3ccccc3)CC2)N1 (stereo not given) | 84% | 25% | 25% |
| Cc1noc(C)c1CN1CCCN(c2ccc3c(c2)CCN(Cc2ccc(-c4ncc[nH]4)cc2)CC3)CC1 | 98% | 39% | 1% |
| CNCCNCc1ccc(-c2cccc(-c3nc4cc(C(F)(F)F)ccc4[nH]3)c2)cc1.O=C(O)C(F)(F)F | 98% | 77% | 27% |
| COc1ccc2nccc([C@@H](O)CN3CCC(NCc4cnc5snnc5c4)C(F)C3)c2c1.Cl (stereo not given in full) | 83% | 88% | 13% |

From ChEMBL document CHEMBL1157539, “Thousands of chemical starting points for antimalarial lead identification” (Nature, 2010)
